The values that follow come from PMC7862700, “An all-to-all approach to the identification of sequence-specific readers for epigenetic DNA modifications on cytosine”.

Common to all, as to assay: DAPPL (digital affinity profiling via proximity ligation, sequencing); 10 mM Tris-HCl pH 7.5, 50 mM NaCl, 1 mM DTT, 4% glycerol, room temperature, 30 min; GST-TFs on glutathione beads, 16-mer random dsDNA library, 0.1% formaldehyde crosslink after washing; high values mean tight binding
Common to all, as to conditions: protein: recombinant; tags: N-terminal GST; dsDNA, one strand shown

Experiment [1] concerns the target T1, FLI1 (Homo sapiens, UniProt Q01543 1-452).
T1 sequence: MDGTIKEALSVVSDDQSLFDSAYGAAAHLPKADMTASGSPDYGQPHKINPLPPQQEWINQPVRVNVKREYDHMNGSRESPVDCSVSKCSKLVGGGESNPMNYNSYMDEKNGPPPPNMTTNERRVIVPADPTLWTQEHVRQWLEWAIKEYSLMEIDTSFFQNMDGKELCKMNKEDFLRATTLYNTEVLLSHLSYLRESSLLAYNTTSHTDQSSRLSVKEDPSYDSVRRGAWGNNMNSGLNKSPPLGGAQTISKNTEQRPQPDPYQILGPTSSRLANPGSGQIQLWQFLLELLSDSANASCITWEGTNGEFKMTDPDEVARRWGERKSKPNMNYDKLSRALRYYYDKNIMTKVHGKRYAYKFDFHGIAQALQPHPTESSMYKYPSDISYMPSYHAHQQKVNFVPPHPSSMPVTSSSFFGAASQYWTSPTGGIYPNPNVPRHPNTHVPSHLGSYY
An outline of the steps: (§1)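 Binding signal is each hexamer's read frequency for a factor divided by its frequency in the tag-only sample. The factors were GST-fused human transcription factors from yeast, captured on glutathione beads, DNA-barcoded and pooled with that sample. Pools were incubated with 200 nmole of a random double-stranded 16-mer DNA library in Tris/NaCl/DTT/glycerol buffer at room temperature for 30 min, then washed, crosslinked with 0.1% formaldehyde, proximity-ligated with BsaI/T4 ligase (1 h, 37 °C), PCR-amplified and sequenced on an Illumina NextSeq500.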

The target in experiment [2] is T2, ELK1 (Homo sapiens, UniProt P19419 1-428).
T2 sequence: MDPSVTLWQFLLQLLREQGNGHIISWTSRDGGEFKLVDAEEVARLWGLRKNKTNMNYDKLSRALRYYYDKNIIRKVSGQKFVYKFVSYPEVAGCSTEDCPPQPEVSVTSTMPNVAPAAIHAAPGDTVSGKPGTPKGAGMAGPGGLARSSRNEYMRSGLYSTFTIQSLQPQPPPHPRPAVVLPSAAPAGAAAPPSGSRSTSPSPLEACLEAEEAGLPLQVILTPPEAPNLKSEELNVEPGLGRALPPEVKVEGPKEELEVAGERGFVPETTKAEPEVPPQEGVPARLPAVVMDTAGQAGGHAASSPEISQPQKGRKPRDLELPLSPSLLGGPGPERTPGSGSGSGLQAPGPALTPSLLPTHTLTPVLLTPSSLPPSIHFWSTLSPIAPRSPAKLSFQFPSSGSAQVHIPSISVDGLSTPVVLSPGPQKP
An outline of the steps: as §1

The target in experiment [3] is T3, GABPA (Homo sapiens, UniProt Q06546 1-454).
T3 sequence: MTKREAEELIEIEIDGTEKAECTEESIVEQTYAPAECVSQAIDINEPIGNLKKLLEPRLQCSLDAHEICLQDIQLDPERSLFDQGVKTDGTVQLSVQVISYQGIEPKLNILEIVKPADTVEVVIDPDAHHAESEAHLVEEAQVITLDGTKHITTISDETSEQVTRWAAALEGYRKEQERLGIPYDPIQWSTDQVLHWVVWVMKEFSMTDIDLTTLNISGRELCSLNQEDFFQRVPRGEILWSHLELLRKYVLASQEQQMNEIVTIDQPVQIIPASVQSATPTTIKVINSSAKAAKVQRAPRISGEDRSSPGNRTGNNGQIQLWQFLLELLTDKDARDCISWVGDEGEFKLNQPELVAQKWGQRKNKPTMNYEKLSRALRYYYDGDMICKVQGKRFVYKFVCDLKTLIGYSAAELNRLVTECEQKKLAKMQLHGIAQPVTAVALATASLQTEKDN
An outline of the steps:
as §1

Experiment [4] addresses T4, ERG (Homo sapiens, UniProt P11308 1-479).
T4 sequence: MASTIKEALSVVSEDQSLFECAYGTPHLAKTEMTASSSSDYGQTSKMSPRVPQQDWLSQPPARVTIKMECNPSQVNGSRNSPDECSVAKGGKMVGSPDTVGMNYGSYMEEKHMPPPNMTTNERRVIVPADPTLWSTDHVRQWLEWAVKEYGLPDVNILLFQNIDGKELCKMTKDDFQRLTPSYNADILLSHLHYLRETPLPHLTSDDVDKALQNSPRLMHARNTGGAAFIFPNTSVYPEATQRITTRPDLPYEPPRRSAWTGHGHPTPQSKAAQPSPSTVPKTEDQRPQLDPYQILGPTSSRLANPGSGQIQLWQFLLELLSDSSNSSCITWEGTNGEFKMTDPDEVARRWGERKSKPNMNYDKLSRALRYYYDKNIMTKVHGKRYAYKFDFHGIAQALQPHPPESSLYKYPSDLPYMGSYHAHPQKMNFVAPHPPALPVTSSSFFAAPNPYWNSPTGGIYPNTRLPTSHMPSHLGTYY
An outline of the steps: as §1

Experiment [5] deals with ELF1 (Homo sapiens, UniProt P32519 1-619). An outline of the steps:
as §1

The target of experiment [6] is T5, EHF (Homo sapiens, UniProt Q9NZC4 1-300).
T5 sequence: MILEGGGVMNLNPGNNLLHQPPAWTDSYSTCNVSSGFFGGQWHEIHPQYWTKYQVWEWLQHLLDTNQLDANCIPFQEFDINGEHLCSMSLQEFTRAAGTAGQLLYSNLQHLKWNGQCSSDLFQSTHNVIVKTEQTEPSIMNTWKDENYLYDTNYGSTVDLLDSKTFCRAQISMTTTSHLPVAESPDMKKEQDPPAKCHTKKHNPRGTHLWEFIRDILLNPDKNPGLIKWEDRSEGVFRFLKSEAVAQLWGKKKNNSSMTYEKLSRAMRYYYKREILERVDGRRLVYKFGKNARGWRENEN
An outline of the steps: as §1

The target of experiment [7] is SPI1 (Homo sapiens, UniProt P17947 1-270). An outline of the steps: as §1
The target of experiment [8] is SPIB (Homo sapiens, UniProt Q01892 1-262). An outline of the steps:
as §1

The target of experiment [9] is T6, ELK3 (Homo sapiens, UniProt P41970 1-407).
T6 sequence: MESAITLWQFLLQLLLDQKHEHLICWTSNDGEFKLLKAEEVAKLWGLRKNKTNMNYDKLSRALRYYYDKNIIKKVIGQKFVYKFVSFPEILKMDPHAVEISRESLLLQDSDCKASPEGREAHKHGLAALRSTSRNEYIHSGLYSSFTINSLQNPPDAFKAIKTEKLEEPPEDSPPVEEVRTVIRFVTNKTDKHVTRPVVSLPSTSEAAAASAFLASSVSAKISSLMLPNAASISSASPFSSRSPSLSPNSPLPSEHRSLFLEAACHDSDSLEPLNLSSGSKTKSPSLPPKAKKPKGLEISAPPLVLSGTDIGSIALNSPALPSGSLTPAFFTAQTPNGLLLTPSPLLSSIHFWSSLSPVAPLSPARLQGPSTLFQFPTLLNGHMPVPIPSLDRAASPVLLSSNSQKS
An outline of the steps: as §1

SPIB, sequence (Q01892 whole entry): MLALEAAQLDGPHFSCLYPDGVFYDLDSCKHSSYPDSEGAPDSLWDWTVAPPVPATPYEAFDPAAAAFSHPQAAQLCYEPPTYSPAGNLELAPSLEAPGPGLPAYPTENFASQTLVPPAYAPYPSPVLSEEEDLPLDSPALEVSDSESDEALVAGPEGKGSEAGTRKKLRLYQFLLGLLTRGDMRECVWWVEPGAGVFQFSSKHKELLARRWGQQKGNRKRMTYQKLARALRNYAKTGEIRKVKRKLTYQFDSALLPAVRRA
ELF1, sequence (P32519 whole entry): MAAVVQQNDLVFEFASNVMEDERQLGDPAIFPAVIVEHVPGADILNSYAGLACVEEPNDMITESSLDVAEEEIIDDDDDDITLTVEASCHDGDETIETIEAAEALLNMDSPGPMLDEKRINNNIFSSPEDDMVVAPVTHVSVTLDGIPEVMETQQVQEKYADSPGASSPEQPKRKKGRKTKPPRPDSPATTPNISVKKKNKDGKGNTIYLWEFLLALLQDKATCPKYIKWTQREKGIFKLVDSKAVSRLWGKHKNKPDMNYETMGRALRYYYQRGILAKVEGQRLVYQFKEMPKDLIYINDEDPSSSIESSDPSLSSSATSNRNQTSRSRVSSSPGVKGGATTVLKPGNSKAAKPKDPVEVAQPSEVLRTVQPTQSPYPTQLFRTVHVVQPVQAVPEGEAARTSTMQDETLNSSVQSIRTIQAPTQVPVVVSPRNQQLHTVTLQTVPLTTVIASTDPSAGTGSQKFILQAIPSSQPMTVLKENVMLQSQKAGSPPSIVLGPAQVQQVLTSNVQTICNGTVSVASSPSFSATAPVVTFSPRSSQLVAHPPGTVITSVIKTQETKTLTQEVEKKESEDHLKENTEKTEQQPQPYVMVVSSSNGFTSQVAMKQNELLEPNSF

Take ACTACG: the binding signal in [1] was 1.33 fold enrichment (6-mer frequency, TF over GST control); in [2], 1.28 fold enrichment (6-mer frequency, TF over GST control); in [3], 1.32 fold enrichment (6-mer frequency, TF over GST control); in experiment [4] it was 1.24 fold enrichment (6-mer frequency, TF over GST control); in experiment [5], 1.34 fold enrichment (6-mer frequency, TF over GST control); in experiment [6], 1.36 fold enrichment (6-mer frequency, TF over GST control). Also, the binding signal in experiment [7] is 1.26 fold enrichment (6-mer frequency, TF over GST control); in [8], 1.47 fold enrichment (6-mer frequency, TF over GST control); in [9], 1.32 fold enrichment (6-mer frequency, TF over GST control).
On to CTTAGA, for which the binding signal in [1] is 1.13 fold enrichment (6-mer frequency, TF over GST control); in experiment [2], 1.11 fold enrichment (6-mer frequency, TF over GST control); in experiment [3] it was 1.17 fold enrichment (6-mer frequency, TF over GST control); in experiment [4], 1.09 fold enrichment (6-mer frequency, TF over GST control); in experiment [5] it was 1.08 fold enrichment (6-mer frequency, TF over GST control); in experiment [6] it was 1.1 fold enrichment (6-mer frequency, TF over GST control). Moreover, the binding signal in experiment [7] is 1.11 fold enrichment (6-mer frequency, TF over GST control); in experiment [8], 1.11 fold enrichment (6-mer frequency, TF over GST control); in experiment [9], 1.02 fold enrichment (6-mer frequency, TF over GST control).
For ATCGAA, the binding signal in experiment [1] was 1.11 fold enrichment (6-mer frequency, TF over GST control); in experiment [2] it was 1.12 fold enrichment (6-mer frequency, TF over GST control); in [3], 1.1 fold enrichment (6-mer frequency, TF over GST control); in [4], 1.1 fold enrichment (6-mer frequency, TF over GST control); in experiment [5], 1.14 fold enrichment (6-mer frequency, TF over GST control); in experiment [6] it was 1.16 fold enrichment (6-mer frequency, TF over GST control). The binding signal was 1.13 fold enrichment (6-mer frequency, TF over GST control) in experiment [7]; 1.18 fold enrichment (6-mer frequency, TF over GST control) in experiment [8]; 1.08 fold enrichment (6-mer frequency, TF over GST control) in [9].
As to AGGTCT, the binding signal was 1.31 fold enrichment (6-mer frequency, TF over GST control) in [1]; 1.17 fold enrichment (6-mer frequency, TF over GST control) in experiment [2]; 1.16 fold enrichment (6-mer frequency, TF over GST control) in experiment [3]; 1.15 fold enrichment (6-mer frequency, TF over GST control) in experiment [4]; 1.22 fold enrichment (6-mer frequency, TF over GST control) in [5]; 1.19 fold enrichment (6-mer frequency, TF over GST control) in experiment [6]. In addition, the binding signal in experiment [7] was 1.11 fold enrichment (6-mer frequency, TF over GST control); in [8] it was 1.22 fold enrichment (6-mer frequency, TF over GST control); in experiment [9], 1.3 fold enrichment (6-mer frequency, TF over GST control).
In the case of GAAATC, the binding signal in experiment [1] is 1.38 fold enrichment (6-mer frequency, TF over GST control); in experiment [2] it was 1.47 fold enrichment (6-mer frequency, TF over GST control); in experiment [3], 1.34 fold enrichment (6-mer frequency, TF over GST control); in experiment [4], 1.65 fold enrichment (6-mer frequency, TF over GST control); in experiment [5], 1.36 fold enrichment (6-mer frequency, TF over GST control); in experiment [6] it was 1.53 fold enrichment (6-mer frequency, TF over GST control). The binding signal is 1.4 fold enrichment (6-mer frequency, TF over GST control) in experiment [7]; 1.55 fold enrichment (6-mer frequency, TF over GST control) in experiment [8]; 1.42 fold enrichment (6-mer frequency, TF over GST control) in experiment [9].
As for TTTCTA, the binding signal in experiment [1] is 1.3 fold enrichment (6-mer frequency, TF over GST control); in experiment [2], 1.39 fold enrichment (6-mer frequency, TF over GST control); in [3], 1.29 fold enrichment (6-mer frequency, TF over GST control); in [4], 1.34 fold enrichment (6-mer frequency, TF over GST control); in experiment [5], 1.28 fold enrichment (6-mer frequency, TF over GST control); in experiment [6], 1.36 fold enrichment (6-mer frequency, TF over GST control). Moreover, the binding signal in experiment [7] is 1.36 fold enrichment (6-mer frequency, TF over GST control); in experiment [8], 1.19 fold enrichment (6-mer frequency, TF over GST control); in [9], 1.26 fold enrichment (6-mer frequency, TF over GST control).
Turning to TCACCA, the binding signal in [1] was 1.18 fold enrichment (6-mer frequency, TF over GST control); in experiment [2], 1.23 fold enrichment (6-mer frequency, TF over GST control); in [3], 1.12 fold enrichment (6-mer frequency, TF over GST control); in [4], 1.14 fold enrichment (6-mer frequency, TF over GST control); in [5], 1.18 fold enrichment (6-mer frequency, TF over GST control); in [6], 1.06 fold enrichment (6-mer frequency, TF over GST control). Moreover, the binding signal is 1.21 fold enrichment (6-mer frequency, TF over GST control) in experiment [7]; 1.2 fold enrichment (6-mer frequency, TF over GST control) in experiment [8]; 1.22 fold enrichment (6-mer frequency, TF over GST control) in experiment [9].
Take AATTGC: the binding signal in [1] is 1.44 fold enrichment (6-mer frequency, TF over GST control); in experiment [2], 1.42 fold enrichment (6-mer frequency, TF over GST control); in experiment [3], 1.44 fold enrichment (6-mer frequency, TF over GST control); in [4], 1.3 fold enrichment (6-mer frequency, TF over GST control); in experiment [5], 1.34 fold enrichment (6-mer frequency, TF over GST control); in experiment [6] it was 1.38 fold enrichment (6-mer frequency, TF over GST control). Moreover, the binding signal was 1.43 fold enrichment (6-mer frequency, TF over GST control) in experiment [7]; 1.29 fold enrichment (6-mer frequency, TF over GST control) in experiment [8]; 1.46 fold enrichment (6-mer frequency, TF over GST control) in [9].
